According to PubChem BioAssay AID1159580 (chemical genetic matrix, 2015):
Values joined by “and” are separate entries in the source; they are usually repeats but may differ in a detail not shown here. Identical values can stand only once. About 2,000 (36%) of roughly 5,500 compounds were called active. About 18% were inconclusive and are not listed. Rule as the data show it: active = normalized growth mostly below about 0.91 (no sharp cut-off); inconclusive = no clear call, values can overlap the other calls; inactive = mostly above about 0.92. This is one part of the list.

Experiment: chemical genetic growth profiling, strain panel (AID 1159580);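 also: tested at 20 µM; growth read once vehicle control cultures reached saturation at 30 °C; 1 = growth at the plate median or of vehicle wells; lower values mean less growth of the strain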
Settings: S. cerevisiae deletion strains, growth OD

Measured: normalized growth

C[C@@H]1CC[C@@]23CCC4(C)[C@@](C=CC5[C@@]6(C)CC[C@H](O)C(C)(C)C6CC[C@]54C)(OC2=O)C3[C@H]1C (some centres not stated)
inactive: locus YAL021C, strain ccr4, active compounds read low 0.999 | locus YAL026C, strain drs2, active compounds read low 1.01 | locus YAL030W, strain snc1, active compounds read low 1 | locus YBL061C, strain skt5, active compounds read low 1.06 | locus YBR009C, strain hhf1, active compounds read low 1 | locus YBR021W, strain FUR4, active compounds read low 0.999 | locus YBR023C, strain chs3, active compounds read low 1.02 | locus YBR171W, strain sec66, active compounds read low 1 | locus YBR229C, strain ROT2, active compounds read low 1 | locus YBR231C, strain swc5, active compounds read low 1.09 | locus YCL011C, strain gbp2, active compounds read low 1 | locus YCL016C, strain dcc1, active compounds read low 1.08 | locus YCL029C, strain bik1, active compounds read low 1.02 | locus YCL061C, strain MRC1, active compounds read low 0.991 | locus YCL069W, strain vba3, active compounds read low 1.01 | locus YCR088W, strain abp1, active compounds read low 1 | locus YDL005C, strain med2, active compounds read low 1.01 | locus YDL035C, strain GPR1, active compounds read low 1 | locus YDL040C, strain nat1, active compounds read low 1.06 | locus YDL074C, strain BRE1, active compounds read low 1.04 | locus YDL101C, strain DUN1, active compounds read low 1.02 | locus YDL134C, strain PPH21, active compounds read low 1.03 | locus YDL185W, strain tfp1, active compounds read low 1.01 | locus YDL192W, strain arf1, active compounds read low 1.05 | locus YDR001C, strain nth1, active compounds read low 1.01 | locus YDR069C, strain doa4, active compounds read low 0.985 | locus YDR101C, strain arx1, active compounds read low 1.03 | locus YDR159W, strain sac3, active compounds read low 1.1 | locus YDR162C, strain NBP2, active compounds read low 1.04 | locus YDR195W, strain ref2 0.955 | locus YDR297W, strain sur2, active compounds read low 1 | locus YDR318W, strain mcm21, active compounds read low 1.01 | locus YDR334W, strain swr1, active compounds read low 1 | locus YDR335W, strain msn5, active compounds read low 1.01 | locus YDR388W, active compounds read low 1.01 | locus YDR392W, strain spt3, active compounds read low 1.02 | locus YDR502C, strain sam2, active compounds read low 1 | locus YEL003W, strain gim4, active compounds read low 0.99 | locus YEL037C, strain rad23, active compounds read low 1.04 | locus YEL061C, strain CIN8 (second series), active compounds read low 1 | locus YEL061C, strain CIN8, active compounds read low 1.02 | locus YER015W, strain faa2, active compounds read low 1 | locus YER110C, active compounds read low 0.995 | locus YER111C, strain swi4, active compounds read low 1.04 | locus YER155C, strain BEM2 (second series), active compounds read low 0.967 | locus YER155C, strain BEM2, active compounds read low 1.03 | locus YER167W, strain BCK2, active compounds read low 1.01 | locus YFR010W, strain ubp6, active compounds read low 1.02 | locus YGL078C, strain dbp3, active compounds read low 1 | locus YGL086W, strain mad1, active compounds read low 1.02 | locus YGL167C, strain pmr1, active compounds read low 1.02 | locus YGL173C, strain kem1, active compounds read low 0.991 | locus YGL227W, strain vid30, active compounds read low 1 | locus YGL240W, strain doc1, active compounds read low 0.99 | locus YGL248W, strain PDE1, active compounds read low 1.03 | locus YGL253W, strain hxk2, active compounds read low 1.03 | locus YGR078C, strain PAC10, active compounds read low 1.03 | locus YGR135W, strain pre9, active compounds read low 0.993 | locus YGR229C, strain SMI1, active compounds read low 1.08 | locus YGR252W, strain gcn5, active compounds read low 1.07 | locus YHR013C, strain ard1, active compounds read low 1.06 | locus YHR027C, strain rpn1, active compounds read low 1.01 | locus YHR030C, strain SLT2, active compounds read low 1.03 and 1.01 | locus YHR079C, strain IRE1 (second series), active compounds read low 0.998 | locus YHR079C, strain IRE1, active compounds read low 0.999 | locus YHR129C, strain ARP1, active compounds read low 1.03 | locus YHR142W, strain chs7, active compounds read low 1.06 | locus YHR200W, strain rpn10, active compounds read low 0.988 | locus YIL066C, strain RNR3, active compounds read low 1.04 | locus YIL073C, strain SPO22, active compounds read low 1.05 | locus YIL125W, strain kgd1, active compounds read low 0.992 | locus YJL092W, strain hpr5, active compounds read low 1.01 | locus YJL095W, strain BCK1 (second series), active compounds read low 1.03 | locus YJL095W, strain BCK1, active compounds read low 1.06 and 1.01 | locus YJL115W, strain asf1, active compounds read low 1.03 | locus YJL129C, strain trk1, active compounds read low 1.03 | locus YJL134W, strain LCB3, active compounds read low 1.02 | locus YJL154C, strain vps35, active compounds read low 1 | locus YJL164C, strain tpk1, active compounds read low 1.01 | locus YJL166W, strain qcr8, active compounds read low 1.01 | locus YJL187C, strain SWE1 (second series), active compounds read low 1.01 | locus YJL187C, strain SWE1, active compounds read low 0.996
active: locus YBR279W, strain paf1, active compounds read low 1.09 [resistant] | locus YDR137W, strain rgp1, active compounds read low 1.16 [resistant] | locus YER016W, strain bim1, active compounds read low 1.17 [resistant] | locus YHR094C, strain hxt1, active compounds read low 1.14 [resistant] | locus YIR030C, strain dcg1, active compounds read low 1.18 [resistant]
